# Bioassay records (PubChem)
# TTR transcr act: TTR transcription activators in neuroblastoma reporter cells, primary screen, cell-based, luminescence, SH-SY5Y, TTR promoter Gaussia luciferase | 100% = recombinant luciferase protein wells | activation, % at 16.7 µM | 92,000 tested, 1.3% active;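 active = activation above the mean of all tested compounds plus 3 SD, cut at about 9.5% in these data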;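 note: cells exposed to compounds for one day before reading; 0% = median of all test compound wells on the plate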
# TTR inh HuH7: TTR promoter reporter inhibitors in hepatoma cells, counter-screen for TTR transcription activator project, cell-based, luminescence, HuH7 hepatoma; shares compounds with TTR transcr act; HuH7 TTR promoter-Gaussia luciferase reporter; inhibition, % at 16.7 µM; 1,100 tested, 4% active; AID 1117279, 2014;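 active = average inhibition above the solvent-only control wells' mean plus 3 SD, cut at about 15% in these data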;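 note: 0% = cells with DMSO only and 100% = cells with inhibitor control FD; inhibitors lower well luminescence so higher value means more inhibition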
# TTR up confirm: TTR transcription activators, retest, confirmation, cell-based, luminescence, SH-SY5Y, triplicate; shares compounds with TTR transcr act; SHSY5Y TTR promoter Gaussia luciferase; 100% = purified Lucia enzyme wells, no cells; activation, % at 16.7 µM; 1,100 tested, under 10 active;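 active = mean activation above a set limit taken from the earlier primary screen, cut at about 11% in these data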;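 note: 0% = DMSO-treated cells and 100% = recombinant Lucia luciferase without cells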
# * marks the source's active call; other numbers are inactive results. This is one part of a sample in which hits are shown more often than they occur.
SMILES,TTR transcr act,others
CCOc1ccc(C(NC(C)=O)c2ccc(OC)c(OC)c2)cc1 (centres undefined),11*,TTR inh HuH7=-5;TTR up confirm=1
O=C(CSCC(=O)Nc1cccc2ccccc12)Nc1cccc2ccccc12,-1,
c1ccc(-n2ncc3c(NCCN4CCCCC4)ncnc32)cc1,0,
O=C(C1CC1)N1CCN=C1SCc1ccccc1,-2,
CCOc1ccc(S(=O)(=O)N2CCN(Cc3ccc4c(c3)OCO4)CC2)cc1OCC,-2,
N#Cc1ccc(-c2cccnc2)nc1SCC(N)=O,1,
Cc1ccc(N(CC(=O)NCc2ccc(F)cc2)C(=O)c2csnn2)cc1C,11*,TTR inh HuH7=-16;TTR up confirm=0
O=C(NNc1ccccc1F)c1ccccc1,0,
CCCC[C@H](C(=O)N(CC)c1ccccc1)[C@@H](O)c1ccc(C(C)=O)cc1,1,
C=CCn1c(=O)c2c(nc3n2CCCN3CCc2ccccc2)n(C)c1=O,0,
COC(=O)c1ccc(CSc2nc3ccccc3s2)o1,-1,
CC(C)c1ccc2[nH]c(O)c(N=NC(=O)c3ccc(CSc4nncn4C)cc3)c2c1,9,
CSCC(=O)Nc1cc(C)on1,8,
Cc1cccc(N2CCN(S(=O)(=O)c3ccc4c(c3)CCN4C(=O)CCC(=O)O)CC2)c1C,1,
O=C(CSc1oc(-c2ccco2)nc1S(=O)(=O)c1ccccc1)NCC1CCCO1 (centres undefined),12*,TTR inh HuH7=-7;TTR up confirm=0
CCCCNCc1cc(OCC)c(OCC(N)=O)cc1Br,18*,TTR inh HuH7=-5;TTR up confirm=2
C[C@@H]1CN([C@@H](C)CO)C(=O)CCCn2cc(nn2)CO[C@H]1CN(C)C(=O)Nc1ccc(F)cc1,2,
O=C(C1CCC1)n1ccc2ccc(-c3ccc4ccn(Cc5ccccc5)c4c3)cc21,-1,
Cc1cc(C)n(CC2CC(=O)N(c3ccc(Cl)cc3)C2=O)n1 (centres undefined),4,
Cc1nc(CC(C)C)cc(C(=O)N2CCCC(Nc3ccc(C)c(C)c3)C2)n1 (centres undefined),1,
COc1ccc(C(=O)OCCN(C)C2CN(Cc3cn(Cc4ccccc4Cl)nn3)S(=O)(=O)C2)cc1OC (centres undefined),9,
O=C(Cc1ccccc1)NCC(=O)OCC(=O)c1ccc(Cl)c([N+](=O)[O-])c1,46*,TTR inh HuH7=-2;TTR up confirm=-1
CCCCNC(=O)C1CCN(S(=O)(=O)N2CCOCC2)CC1,0,
CCN(C(=O)[C@@H](C1CC1)[C@@H](O)c1ccc(Cl)cc1)c1ccccc1,2,
C=CCCC(=O)N[C@H]1CC[C@@]23CCCN2C(=O)CCC[C@H]3[C@H]1C,0,
SMILES,TTR transcr act,others
CC1CCc2[nH]c3ccc(C(=O)NCC4CCCO4)cc3c2C1 (centres undefined),5,
Cc1cc(NC(=O)CSCC(=O)OCc2nnc(-c3ccc(F)cc3)o2)no1,-1,
COC(=O)[C@]12C[C@H](CC(=O)NCc3cccc(C(F)(F)F)c3)C(=O)N(Cc3ccco3)C1=C[C@H](COCc1ccccc1)O[C@@H]2C,0,
COc1ccc(NC(=O)CSc2nc3c(c(=O)n2-c2ccc(F)cc2)SCC3)c(OC)c1,15*,TTR inh HuH7=-10;TTR up confirm=0
COc1ccc(Cl)cc1NC(=O)c1cc(-c2ccccc2)on1,12*,TTR inh HuH7=11;TTR up confirm=0
COc1ccc(C2c3c(ccc4ccccc34)Oc3ncn4nc(-c5ccco5)nc4c32)cc1 (centres undefined),3,
O=C(NCc1cccc(Cl)c1)NC(=O)c1csc([N+](=O)[O-])c1,12*,TTR inh HuH7=-9;TTR up confirm=0
COc1ccccc1N1CCN(C(=O)C(Sc2ccccc2)c2ccccc2)CC1 (centres undefined),-3,
Cc1ccc(Nc2n[nH]c(=S)s2)cc1F,4,
COc1cccc(NC(=O)Nc2c(-c3ccc(F)cc3)nc3ncccn23)c1,1,
Cc1ccccc1CN1CCCCC(NC(=O)c2cc(-c3ccccc3)no2)C1=O (centres undefined),4,
C[C@H]1COc2cc(N3CCSCC3)ccc2S(=O)(=O)N1C,0,
C=CCN1C(=O)[C@H](CC(=O)N2CCN(C(=O)C3CC3)CC2)[C@@]2(C(=O)OCC)CCCC=C12,0,
COC(=O)CNC(=O)CNC1(C(=O)NCCc2c[nH]c3ccccc23)CCCCC1,-2,
COCCCNCCCCOc1ccccc1-c1ccccc1,1,
COc1ccccc1NC(=O)c1cc(-c2ccc(OC)c(OC)c2)nc2ccccc12,-2,
CCN1CCN(c2nc(Nc3ccccc3)nc(N)c2[N+](=O)[O-])CC1,-1,
COc1cc(CN2CCC(C(=O)NC3CCCC3)CC2)cc(OC)c1O,0,
CCCc1c(O)nc(SC2CC(=O)N(c3ccc(C)c(Cl)c3)C2=O)[nH]c1=O (centres undefined),12*,TTR inh HuH7=-6;TTR up confirm=0
Cc1ccccc1CN1CCCCC(NC(=O)C2CCCCC2)C1=O (centres undefined),0,
COC(=O)C1CN(CCO)CCS(=O)(=O)N1Cc1cn(Cc2cccc(Cl)c2)nn1 (centres undefined),0,
CCCC[C@H]1C2CC(OC(=O)Nc3ccc(C)cc3)C(C2)[C@H]2CCCCN21 (some centres undefined),6,
CCCC/C=C1/[C@H](c2ccccc2)N(C)C2=N[C@H](c3ccccc3)CC(=O)N21,2,
COc1ccc(OC)c(CN2C(=O)CCCC2(C)c2nnnn2C2CCCC2)c1 (centres undefined),0,
Cn1c(SCCN2CCCCC2)nnc1-c1ccccc1Br,14*,TTR inh HuH7=-7;TTR up confirm=0
SMILES,TTR transcr act,others
CCOC(=O)c1cccc(NC(=O)CCc2nc(-c3ccccc3F)no2)c1,5,
CCOC(=O)[C@@]12CCCC=C1N(CCc1ccc(Cl)cc1)C(=O)[C@H]2CC(=O)NCc1cccc2ccccc12,-1,
O=C(NC1CCCCC1)c1ccc([N+](=O)[O-])cc1,-1,
COC(=O)[C@]12C[C@H](CC(=O)N3CCN(C(=O)c4ccco4)CC3)C(=O)N(Cc3ccco3)C1=C[C@H](COCc1ccccc1)O[C@@H]2C,3,
O=C(NCCc1c[nH]c2ccccc12)OCc1cn(Cc2ccc(C(F)(F)F)cc2)nn1,-1,
COC(=O)[C@@]12CCCCN1[C@H](c1ccc(SC3CCCCC3)cc1)[C@@H]1C(=O)N(C)C(=O)[C@@H]12,17*,TTR inh HuH7=7;TTR up confirm=-1
Cc1ccc(CCNC(=O)CCNS(=O)(=O)c2ccc3c(c2)c(=O)n(C)c(=O)n3C)cc1,9.9*,TTR inh HuH7=-6;TTR up confirm=-1
Clc1cc2nc3ccccn3c2cc1Cl,13*,TTR inh HuH7=-15;TTR up confirm=2
CCCCNC(=O)c1cc(S(=O)(=O)N2CCCCC2)oc1C,0,
CCOC(=O)C1=C(CSc2nc(-c3ccncc3)ccc2C#N)OC(N)=C(C#N)C1c1ccc(OC)cc1 (centres undefined),2,
O=C/C(=C\Nc1ccccn1)c1nc2ccccc2o1,11*,TTR inh HuH7=25*;TTR up confirm=-1
CC(=O)c1ccc(NC(=O)NC2CCCCN(Cc3ccc(Cl)cc3)C2=O)cc1 (centres undefined),-2,
CC(C)NC(=O)C1C(c2ccc(C(F)(F)F)cc2)=Nc2ccccc2N1C(=O)c1cccc(C(F)(F)F)c1 (centres undefined),-2,
COC(=O)[C@]12C[C@H](CC(=O)NCC3CCCCC3)C(=O)N(Cc3ccc(Cl)cc3Cl)C1=C[C@H](COCc1ccccc1)O[C@@H]2C,-1,
O=C(NC1CCCCN(Cc2ccc(Cl)cc2)C1=O)c1cccc2nsnc12 (centres undefined),0,
Cc1ccc(S(=O)(=O)N2OC(c3ccccc3)C[C@H]2CC=C(c2ccccc2)c2ccccc2)cc1 (some centres undefined),-1,
